Screening results: PubChem, The Scripps Research Institute Molecular Screening Center
DAX1 inh-1 – NR0B1 (DAX1) inhibition | P51843 | HEK293 Gal4-DAX1 luciferase reporter, luminescence | inhibition, % at 6.75 µM | 340,000 tested, 0.99% active | AID 504766;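 active = inhibition above the mean over all tested compounds plus 3 SD, cut at about 4.2% in these data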;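 also: 0% = DAX1-transfected cells with DMSO and 100% = empty-vector control cells with DMSO; inhibition shows as a rise in luminescence from relieved DAX1 repression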
Target sequence (P51843 207-470 limits assumed): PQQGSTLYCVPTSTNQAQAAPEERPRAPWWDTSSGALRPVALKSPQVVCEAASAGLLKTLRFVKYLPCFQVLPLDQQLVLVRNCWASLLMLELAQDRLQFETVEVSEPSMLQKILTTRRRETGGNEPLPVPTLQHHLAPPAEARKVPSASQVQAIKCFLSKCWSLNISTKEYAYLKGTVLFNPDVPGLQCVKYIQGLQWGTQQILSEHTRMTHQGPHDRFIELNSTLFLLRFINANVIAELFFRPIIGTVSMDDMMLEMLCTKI
hgDAF12 agonist – activates the H. glycines DAF-12 receptor ligand-binding domain. 370,000 tested, 1.8% active. HEK293 GAL4-hgDAF12 UAS-luciferase reporter, agonist luminescence; normalized to butyrate control. AID 687014. activation, % at 6.8 µM;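 active = activation above a cutoff set at the mean of all screened compounds plus 3 SD, cut at about 10% in these data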;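 also: 0% = DMSO wells and 100% = sodium butyrate wells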
ssDAF12 agonist – activates DAF-12 receptor from parasite S. stercoralis; HEK293 ssDAF-12/GRIP1 lit1-tk-luc reporter, luminescence; % of 3 µM dafachronic acid response; activation, % at 6.8 µM; 370,000 tested, 1% active;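 active = activation above the mean over all tested compounds plus 3 SD, cut at about 0.9% in these data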;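 also: 0% = DMSO-only wells and 100% = 3 µM delta7-dafachronic acid wells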
hcDAF12 agonist – H. contortus DAF-12 activation, primary screen | HEK293 hcDAF-12 lit1-tk-luc reporter, luminescence; 0% DMSO, 100% Δ7-dafachronic acid | activation, % at 6.8 µM | 370,000 tested, 1.4% active | AID 652067;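 active = activation above the mean of all tested compounds plus 3 SD, cut at about 5.5% in these data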;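 also: 100% = response to 3 µM Δ7-dafachronic acid high control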
DAX1 inh-2 – DAX1 (NR0B1) inhibition, primary screen | inhibition, % at 6.8 µM | AID 652010 | 370,000 tested, 1.1% active | HEK293T StAR-luciferase reporter, SF-1/DAX-1 repression relief;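 active = inhibition above the mean over all tested compounds plus 3 SD, cut at about 3.6% in these data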;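 also: 0% = DAX-1 cells with DMSO and 100% = cells lacking DAX-1 with DMSO; higher inhibition means more luminescence from relief of DAX-1 repression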
LXR ag – LXR-beta agonism as hcDAF-12 counter-screen; shares compounds with hcDAF12 agonist; HEK293 Gal4-LXR tk-luc reporter, luminescence, 24 h; normalized: DMSO 0%, positive control 100%; activation, % at 6.8 µM; 3,400 tested, under 10 active; AID 743027;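 active = mean percent activation of the reporter above a cutoff set as the average over tested compounds plus their standard deviation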
Target sequence (P55055 whole entry, looked up, the tested form may be a part): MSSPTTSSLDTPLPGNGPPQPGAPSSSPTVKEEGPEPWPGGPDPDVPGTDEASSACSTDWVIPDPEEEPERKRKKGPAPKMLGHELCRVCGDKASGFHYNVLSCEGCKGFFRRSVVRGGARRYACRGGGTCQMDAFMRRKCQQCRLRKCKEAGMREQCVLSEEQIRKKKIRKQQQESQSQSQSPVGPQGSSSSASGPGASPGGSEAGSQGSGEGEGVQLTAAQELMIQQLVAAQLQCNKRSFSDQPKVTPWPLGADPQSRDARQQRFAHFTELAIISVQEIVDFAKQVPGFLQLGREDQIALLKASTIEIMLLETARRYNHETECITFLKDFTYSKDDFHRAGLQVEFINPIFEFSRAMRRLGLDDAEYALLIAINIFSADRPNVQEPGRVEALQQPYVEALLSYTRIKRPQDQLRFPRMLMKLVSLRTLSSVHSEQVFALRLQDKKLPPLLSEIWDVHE
hcDAF12 ag – confirmation of H. contortus DAF-12 agonists; HEK293 hcDAF-12 lit1-tk-luc reporter, luminescence; % of Δ7-dafachronic acid response; activation, % at 6.8 µM; 3,400 tested, 61% active; shares compounds with hcDAF12 agonist;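 active = mean activation across triplicate tests above the threshold derived from the earlier primary screen, cut at about 5.5% in these data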;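 also: 0% = DMSO only wells and 100% = 3 µM Δ7-dafachronic acid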
An asterisk follows results filed as active. Sampled rows, rich in hits. Any-hit rate of the full collection: about 4.1%.

What do the screens show for `CC(=NN1CCN(Cc2ccccc2Cl)CC1)c1ccc(O)cc1`?
hgDAF12 agonist: 1.3; ssDAF12 agonist: -1.1; hcDAF12 agonist: 2.4; DAX1 inh-2: 0.6

How did CCOc1ccc(-n2c(SCC(=O)Nc3ccc(Oc4ccccc4)cc3)nnc2-c2ccncc2)cc1 do in these assays?
hgDAF12 agonist: -2.8; ssDAF12 agonist: -0.2; hcDAF12 agonist: -1.0; DAX1 inh-2: 0.0

How did CCOc1ccc(NC(=O)c2ccccn2)cc1 do in these assays?
DAX1 inh-1: -5.7; hgDAF12 agonist: -6.0; ssDAF12 agonist: -2.2; hcDAF12 agonist: -0.1; DAX1 inh-2: 0.5

Results for COc1ccccc1/C=C/C(=O)N1CCC(c2ccccc2)C1 (stereo unspecified) ?
DAX1 inh-1: 1.1; hgDAF12 agonist: 11.6*; ssDAF12 agonist: 1.0*; hcDAF12 agonist: 6.7*; DAX1 inh-2: 1.3; LXR ag: 0.5; hcDAF12 ag: 3.7

Results for O=C(c1cc2ccccc2oc1=O)N(Cc1cccc(Br)c1)C1CCS(=O)(=O)C1 (stereo unspecified) ?
DAX1 inh-1: 1.3; hgDAF12 agonist: -0.5; ssDAF12 agonist: -1.1; hcDAF12 agonist: 0.2; DAX1 inh-2: 0.0

Results for COCc1cc(C)nc(SCC(=O)Nc2nc(C)cs2)c1C#N ?
DAX1 inh-1: -1.7; hgDAF12 agonist: 10.1; ssDAF12 agonist: 0.4; hcDAF12 agonist: 9.7*; DAX1 inh-2: 2.3; LXR ag: 1.5; hcDAF12 ag: 6.3*

Results for COC(=O)c1cc2c(c3c4cc(OC)ccc4n(S(=O)(=O)c4cccc(C)c4)c13)C(=O)N(Cc1ccccc1OC)C2 ?
hgDAF12 agonist: -1.3; ssDAF12 agonist: -1.3; hcDAF12 agonist: -1.2; DAX1 inh-2: -0.1

What do the screens show for `O=C(c1ccccc1)c1cc2ccccc2oc1=O`?
DAX1 inh-1: 0.0; hgDAF12 agonist: 2.6; ssDAF12 agonist: 0.2; hcDAF12 agonist: 6.9*; DAX1 inh-2: 0.8; LXR ag: 0.1; hcDAF12 ag: 4.7

How did c1ccc(C2=NN(c3ccccc3)CC2)cc1 do in these assays?
DAX1 inh-1: 4.3*; hgDAF12 agonist: 11.2*; ssDAF12 agonist: 0.7; hcDAF12 agonist: 6.7*; DAX1 inh-2: 2.0; LXR ag: 0.4; hcDAF12 ag: 3.6

Results for O[C@@H](Cc1ccccc1)[C@@H](/C=C/c1ccccc1)NCCc1ccccc1 ?
hgDAF12 agonist: -1.7; ssDAF12 agonist: 0.4; hcDAF12 agonist: -0.9; DAX1 inh-2: -0.5

Results for NNc1nc2c(-c3ccc(Cl)cc3)nnn2c2ccccc12 ?
DAX1 inh-1: 5.8*; hgDAF12 agonist: 9.9; ssDAF12 agonist: 0.4; hcDAF12 agonist: 8.1*; DAX1 inh-2: 2.2; LXR ag: 1.0; hcDAF12 ag: 13.7*

Results for N#Cc1[nH]nc2nc[nH]c(=O)c12 ?
hgDAF12 agonist: -2.8; ssDAF12 agonist: -1.7; hcDAF12 agonist: 0.0; DAX1 inh-2: 1.4

Results for CN(C)c1ccc(C(=O)Nc2cccc(S(=O)(=O)NC3=NCCCCC3)c2)cc1 ?
DAX1 inh-1: 0.0; hgDAF12 agonist: -0.2; ssDAF12 agonist: -0.5; hcDAF12 agonist: 1.1; DAX1 inh-2: -1.3

What do the screens show for `COC(=O)C1=C(C)N(Cc2ccc(C(F)(F)F)cc2)C(=NCc2ccc(OC)cc2)NC1c1ccccc1` (stereo unspecified)?
hgDAF12 agonist: -1.0; ssDAF12 agonist: -1.2; hcDAF12 agonist: -1.2; DAX1 inh-2: -1.9

Results for CN(C)c1ccc(N=Cc2nc(-c3ccccc3)oc2OC(=O)c2cccc(Br)c2)cc1 ?
DAX1 inh-1: 0.9; hgDAF12 agonist: 7.0; ssDAF12 agonist: 2.1*; hcDAF12 agonist: 6.7*; DAX1 inh-2: 2.8; LXR ag: 0.0; hcDAF12 ag: 0.5

What do the screens show for `Cn1cc(-c2nnc(-c3ccccc3)o2)c2ccccc21`?
DAX1 inh-1: 4.1; hgDAF12 agonist: 17.0*; ssDAF12 agonist: 1.3*; hcDAF12 agonist: 7.9*; DAX1 inh-2: 3.4; LXR ag: 1.9; hcDAF12 ag: 18.0*

Results for O=C(O)COc1ccc(C(=O)Cc2ccc3c(c2)OCCCO3)c(O)c1 ?
DAX1 inh-1: -0.3; hgDAF12 agonist: -0.7; ssDAF12 agonist: -1.2; hcDAF12 agonist: -2.6; DAX1 inh-2: -0.1

What do the screens show for `Cc1cc(C)c2oc(-c3ccc(Cl)c(NC(=O)c4ccc(C#N)cc4F)c3)nc2c1`?
DAX1 inh-1: 1.4; hgDAF12 agonist: 0.9; ssDAF12 agonist: 0.5; hcDAF12 agonist: 6.6*; DAX1 inh-2: 0.1; LXR ag: 0.2; hcDAF12 ag: 5.7*

What do the screens show for `c1ccc2[nH]c(-c3ccc4c(c3)OCO4)nc2c1`?
hgDAF12 agonist: 12.4*; ssDAF12 agonist: 0.4; hcDAF12 agonist: 9.9*; DAX1 inh-2: 2.5; LXR ag: 1.4; hcDAF12 ag: 4.8

How did CC(CCN1CCC(C(O)(c2ccccc2)c2ccccc2)CC1)Oc1cccc(F)c1 (stereo unspecified) do in these assays?
hgDAF12 agonist: 0.7; ssDAF12 agonist: -0.5; hcDAF12 agonist: 11.3*; DAX1 inh-2: 0.3; LXR ag: -0.2; hcDAF12 ag: 2.3

Results for Cc1cc(/C(N)=N/OC(=O)c2cccc(Cl)c2)no1 ?
hgDAF12 agonist: 5.7; ssDAF12 agonist: 1.5*; hcDAF12 agonist: 7.1*; DAX1 inh-2: 0.7; LXR ag: 0.2; hcDAF12 ag: 2.2

How did COCC(=O)N(C[C@H]1[C@H](c2ccccc2)[C@@H](CO)N1C(=O)NC(C)C)C(C)C do in these assays?
hgDAF12 agonist: 2.6; ssDAF12 agonist: -0.5; hcDAF12 agonist: -1.9; DAX1 inh-2: -0.2

How did CCOc1ccc(Cn2nnc(C(=O)Nc3cc(C)cc(C)c3)c2N)cc1 do in these assays?
DAX1 inh-1: 3.6; hgDAF12 agonist: -2.9; ssDAF12 agonist: -0.9; hcDAF12 agonist: 0.0; DAX1 inh-2: 1.5

How did O=C(CCSCc1ccccc1)Nc1ccc2c(c1)OCCO2 do in these assays?
DAX1 inh-1: 0.9; hgDAF12 agonist: 7.0; ssDAF12 agonist: -1.0; hcDAF12 agonist: 0.5; DAX1 inh-2: 1.5

What do the screens show for `COc1ccc(OC)c(/C=C2\Oc3cc(OCC(=O)N4CCC[C@H]4C(=O)O)ccc3C2=O)c1`?
DAX1 inh-1: 3.5

Results for Cc1ccc(-n2c(SCC(=O)Nc3ccc4c(c3)OCCO4)nnc2-c2cccnc2)cc1 ?
hgDAF12 agonist: 1.1; ssDAF12 agonist: -2.0; hcDAF12 agonist: -3.1; DAX1 inh-2: -0.9

Results for O=C(NC1CCOc2ccccc21)C1CCCC1 (stereo unspecified) ?
DAX1 inh-1: -0.3; hgDAF12 agonist: -2.5; ssDAF12 agonist: 0.0; hcDAF12 agonist: 6.7*; DAX1 inh-2: 0.1; LXR ag: -0.1; hcDAF12 ag: 3.0

What do the screens show for `Cc1cccc(N=C2NN=C(c3c(C)[nH]c4ccccc34)CS2)c1`?
DAX1 inh-1: -1.3; hgDAF12 agonist: 2.4; ssDAF12 agonist: -0.5; hcDAF12 agonist: 7.9*; DAX1 inh-2: -1.4; LXR ag: -0.3; hcDAF12 ag: 3.3
